About 83,000 compounds went through this panel and 20% of them were active in at least one assay; those are over-represented in the sample as a whole.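 Single-concentration screen, 48 h exposure, 96-well plates. Endpoint: percent growth. Below 10 = active.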 Active and inactive are the calls of the source.
Assays:
Test in all cases: NCI-60 one-dose screen, 48 h (100 = growth as untreated, 0 = no growth, -100 = all killed)
Conditions in all cases: 10 µM unless noted
HCT-15 colon = system: HCT-15 colon
HT29 colon = system: HT29 colon
SNB-19 CNS = system: SNB-19 CNS
U251 CNS = system: U251 CNS
PC-3 prostate = system: PC-3 prostate
SK-MEL-5 melanoma = system: SK-MEL-5 melanoma
UACC-62 melanoma = system: UACC-62 melanoma
LOX IMVI melanoma = system: LOX IMVI melanoma
SK-MEL-28 melanoma = system: SK-MEL-28 melanoma
SK-MEL-2 melanoma = system: SK-MEL-2 melanoma
EKVX NSCLC = system: EKVX NSCLC
SN12C renal = system: SN12C renal
UO-31 renal = system: UO-31 renal
TK-10 renal = system: TK-10 renal
ACHN renal = system: ACHN renal
A498 renal = system: A498 renal
CCRF-CEM leukemia = system: CCRF-CEM leukemia
MOLT-4 leukemia = system: MOLT-4 leukemia
CAKI-1 renal = system: CAKI-1 renal

Measured: growth

CC(=O)Nc1ccc(/C=C/C(=O)c2ccccc2)cc1
inactive: HCT-15 colon 91.9% | HT29 colon 83.8% | SNB-19 CNS 77.7% | U251 CNS 74.7% | PC-3 prostate 66.8% | SK-MEL-5 melanoma 100% | UACC-62 melanoma 96.6% | LOX IMVI melanoma 93% | SK-MEL-28 melanoma 103% | SK-MEL-2 melanoma 107% | EKVX NSCLC 112% | SN12C renal 87.5% | UO-31 renal 71.3% | TK-10 renal 110% | ACHN renal 95.3% | A498 renal 73.4% | CCRF-CEM leukemia 31% | MOLT-4 leukemia 75.5%

CCOC(=O)c1cn2c3c(cc(C)cc3c1=O)C(=O)/C(=C/c1ccccc1)C2
inactive: HCT-15 colon 109% | HT29 colon 105% | SNB-19 CNS 84.4% | U251 CNS 83.3% | PC-3 prostate 99% | SK-MEL-5 melanoma 91.3% | UACC-62 melanoma 68.1% | LOX IMVI melanoma 94.5% | SK-MEL-28 melanoma 93.8% | SK-MEL-2 melanoma 95.5% | EKVX NSCLC 101% | SN12C renal 94.2% | TK-10 renal 75% | ACHN renal 91.3% | CAKI-1 renal 73.3% | A498 renal 86.9% | CCRF-CEM leukemia 93.5%

COc1ccc(C2=Nn3c(nnc3-n3nc(C)cc3C)SC2)cc1
active: HT29 colon -17% | PC-3 prostate 9.91% | SK-MEL-5 melanoma 0.149% | A498 renal -8.89% | MOLT-4 leukemia 5.34%
inactive: HCT-15 colon 17.1% | SNB-19 CNS 46% | U251 CNS 15.5% | UACC-62 melanoma 39.5% | LOX IMVI melanoma 26.9% | SK-MEL-28 melanoma 54.8% | SK-MEL-2 melanoma 16.8% | SN12C renal 33.2% | UO-31 renal 45.8% | TK-10 renal 49% | ACHN renal 35.6% | CAKI-1 renal 53.1%

COc1cc(-c2nn(-c3cccc(NC(=O)Nc4cc(C(F)(F)F)cc(C(F)(F)F)c4)c3)cc2-c2ccncc2)ccc1Cl
active: HCT-15 colon 2.59% | HT29 colon -41.2% | SNB-19 CNS 6.55% | U251 CNS -81.7% | PC-3 prostate -55.2% | SK-MEL-5 melanoma -96.1% | UACC-62 melanoma -55.9% | LOX IMVI melanoma -91.3% | SK-MEL-28 melanoma -28.9% | SK-MEL-2 melanoma -52.1% | SN12C renal -8.08% | UO-31 renal -29.2% | TK-10 renal -26.7% | A498 renal -14.6% | CCRF-CEM leukemia -27.3% | MOLT-4 leukemia -24.5%
inactive: ACHN renal 10.5% | CAKI-1 renal 18.5%

CCCCCCN1CSC(=S)N(CCCCCC)C1
inactive: HCT-15 colon 103% | HT29 colon 115% | SNB-19 CNS 106% | U251 CNS 103% | PC-3 prostate 83.6% | SK-MEL-5 melanoma 94.5% | UACC-62 melanoma 95.3% | LOX IMVI melanoma 91.8% | SK-MEL-28 melanoma 102% | SK-MEL-2 melanoma 124% | EKVX NSCLC 91.7% | SN12C renal 104% | TK-10 renal 111% | ACHN renal 109% | CAKI-1 renal 81.3% | A498 renal 94.2% | CCRF-CEM leukemia 88.2% | MOLT-4 leukemia 107%

CCOC(=O)c1c(NS(=O)(=O)c2ccc(C)cc2)sc2c1CCC1(C2)OCCO1
inactive: HCT-15 colon 98.3% | HT29 colon 104% | SNB-19 CNS 98.7% | U251 CNS 99.1% | PC-3 prostate 87.1% | SK-MEL-5 melanoma 95.2% | UACC-62 melanoma 78.2% | LOX IMVI melanoma 98.9% | SK-MEL-28 melanoma 101% | SK-MEL-2 melanoma 90.3% | EKVX NSCLC 94.6% | SN12C renal 95.1% | TK-10 renal 120% | ACHN renal 95.1% | CAKI-1 renal 85.1% | A498 renal 98% | CCRF-CEM leukemia 96.2% | MOLT-4 leukemia 85.8%

O=C(/C=C/c1c[nH]c2ccccc12)c1ccc(O)c(CN2CCN(c3ccc(F)cc3)CC2)c1
inactive: HCT-15 colon 93.5% | HT29 colon 99% | SNB-19 CNS 94.1% | U251 CNS 93.7% | PC-3 prostate 84.7% | SK-MEL-5 melanoma 100% | UACC-62 melanoma 101% | LOX IMVI melanoma 96.1% | SK-MEL-28 melanoma 107% | SK-MEL-2 melanoma 105% | SN12C renal 93.4% | UO-31 renal 59.4% | TK-10 renal 116% | ACHN renal 92.1% | CAKI-1 renal 95.4% | A498 renal 98.5% | CCRF-CEM leukemia 93.2% | MOLT-4 leukemia 99.4%

O=c1c2sc3ncccc3c2nnn1-c1ccccc1
inactive: HCT-15 colon 96% | HT29 colon 109% | SNB-19 CNS 93.6% | U251 CNS 97.7% | PC-3 prostate 98.7% | SK-MEL-5 melanoma 102% | UACC-62 melanoma 105% | LOX IMVI melanoma 104% | SK-MEL-28 melanoma 109% | SK-MEL-2 melanoma 101% | SN12C renal 98.7% | UO-31 renal 90.6% | TK-10 renal 126% | ACHN renal 106% | CAKI-1 renal 93.5% | A498 renal 102% | CCRF-CEM leukemia 90.7% | MOLT-4 leukemia 97.7%

Cc1ccc(C(=O)NCCCNc2nccc(-n3ccc4cccnc43)n2)cc1
inactive: HCT-15 colon 102% | HT29 colon 106% | SNB-19 CNS 90.6% | U251 CNS 93.2% | PC-3 prostate 97.8% | SK-MEL-5 melanoma 99.5% | UACC-62 melanoma 102% | LOX IMVI melanoma 97% | SK-MEL-28 melanoma 106% | SK-MEL-2 melanoma 105% | EKVX NSCLC 86.1% | SN12C renal 95.1% | TK-10 renal 67.7% | ACHN renal 83.2% | CAKI-1 renal 96.6% | A498 renal 81.7% | CCRF-CEM leukemia 107% | MOLT-4 leukemia 94.1%

— PubChem BioAssay (NCI)
